Measured values: PubChem BioAssay (NCI)
Compounds without any hit were thinned out: in the full panel of roughly 79,000, 15% have a hit. Activity calls are given as the source filed them. Cut-off read from the data, not from the text of the source: active = growth inhibition above about 70%; inactive = the rest.

Legend:
[1] = NCI Yeast Anticancer Drug Screen. Data for the rad52 strain (AID 147);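 note: 0% = growth of vehicle-treated control cultures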; settings: S. cerevisiae rad52 mutant growth inhibition, stronger effect = higher value
Outline: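 Genetically altered yeast (DNA damage repair defect) treated with compound; inhibition calculated relative to vehicle.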

[2] = NCI Yeast Anticancer Drug Screen. Data for the wt1 strain (AID 149);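 note: 0% = growth of vehicle-treated wt1 cultures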; settings: S. cerevisiae wt1 strain (SPY 50644) growth inhibition, stronger effect = higher value
Outline: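 Growth inhibition read against vehicle controls after compound exposure of the wt1 yeast strain.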

[3] = NCI Yeast Anticancer Drug Screen. Data for the rad50EPP+ strain (AID 151);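 note: 0% = growth of vehicle-treated control cultures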; settings: S. cerevisiae rad50 mutant strain, stronger effect = higher value
Outline: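 Strain rad50EPP+; compound exposure; % growth inhibition vs vehicle.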

[4] = NCI Yeast Anticancer Drug Screen. Data for the mgt1 strain (AID 153); settings: S. cerevisiae mgt1 mutant growth inhibition, stronger effect = higher value
Outline: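 Read-out: yeast growth inhibition vs vehicle control. Strain mgt1, drawn from a panel altered in DNA damage repair or cell cycle control.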

[5] = NCI Yeast Anticancer Drug Screen. Data for the rad50 strain (AID 155);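 note: 0% = growth of vehicle-only cultures of the same strain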; settings: S. cerevisiae rad50 strain growth inhibition, stronger effect = higher value
Outline: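 Readout: growth inhibition relative to vehicle-treated cultures. Compound exposure was carried out in a genetically defined yeast strain deficient in DNA damage repair.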

[6] = NCI Yeast Anticancer Drug Screen. Data for the mec2-1 strain (AID 157); settings: S. cerevisiae mec2-1 strain, stronger effect = higher value
Outline: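 Cells of the genetically defined mec2-1 yeast strain are incubated with test compound. Inhibition of growth is calculated against vehicle-treated controls.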

[7] = NCI Yeast Anticancer Drug Screen. Data for the rad14 strain (AID 159);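 note: 0% = growth of vehicle-treated control cultures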; settings: S. cerevisiae rad14 strain growth inhibition, stronger effect = higher value
Outline: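 Growth inhibition vs vehicle controls; genetically altered yeast strain (DNA damage repair defect) treated with test compounds.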

[8] = NCI Yeast Anticancer Drug Screen. Data for the sgs1 mgt1 strain (AID 161);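 note: 0% = growth of cultures given vehicle only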; settings: S. cerevisiae sgs1 mgt1 strain, stronger effect = higher value
Outline: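 Genetically altered yeast, compound exposure, growth inhibition relative to vehicle.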

[9] = NCI Yeast Anticancer Drug Screen. Data for the CLN2oe strain (AID 163);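 note: 0% = growth of vehicle-only control cultures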; settings: S. cerevisiae CLN2oe strain, stronger effect = higher value
Outline: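 Strain altered in cell-cycle control, incubated with compound; growth compared to solvent-treated controls.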

[10] = NCI Yeast Anticancer Drug Screen. Data for the cln2 rad14 strain (AID 165);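 note: 0% = growth equal to vehicle treated cultures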; settings: S. cerevisiae cln2 rad14 strain, stronger effect = higher value
Outline: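 The screen exposed genetically defined yeast (cln2 rad14) to test compounds and scored growth inhibition relative to vehicle-treated controls.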

[11] = NCI Yeast Anticancer Drug Screen. Data for the bub3 strain (AID 167); settings: S. cerevisiae bub3 mutant strain, stronger effect = higher value
Outline: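 Readout: yeast growth inhibition, expressed relative to vehicle-only wells. The test organism is a mutant strain from a panel with lesions in DNA repair or checkpoint genes.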

[12] = NCI Yeast Anticancer Drug Screen. Data for the wt2 strain (AID 169);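 note: 0% = growth of vehicle-treated yeast cultures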; settings: S. cerevisiae wt2 strain growth inhibition, stronger effect = higher value
Outline: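 Steps: yeast strain treated with compound; growth recorded; inhibition calculated relative to cultures given vehicle alone.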

[13] = NCI Yeast Anticancer Drug Screen. Data for the mlh1 strain (AID 171);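 note: 0% = growth of vehicle-treated control cultures of the same strain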; settings: S. cerevisiae mlh1 strain growth inhibition, stronger effect = higher value
Outline: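 Yeast screen: mutant strain plus compound, growth scored against vehicle control wells.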

[14] = NCI Yeast Anticancer Drug Screen. Data for the sgs1 strain (AID 173);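 note: 0% = growth of vehicle-only control cultures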; settings: S. cerevisiae sgs1 mutant, stronger effect = higher value
Outline: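 Inhibition of yeast growth served as the measure. The mutant strain was treated with each compound, and growth was normalised to cultures receiving vehicle alone.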

[15] = NCI Yeast Anticancer Drug Screen. Data for the mlh1 rad18 strain (AID 175); settings: S. cerevisiae mlh1 rad18 strain growth inhibition, stronger effect = higher value
Outline: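 Compound-treated yeast growth, normalised to vehicle controls. Strain bears defined DNA repair mutations.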

[16] = NCI Yeast Anticancer Drug Screen. Data for the rad18 strain (AID 177); settings: S. cerevisiae rad18 mutant growth inhibition, stronger effect = higher value
Outline: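 Inhibition values reflect reduced yeast growth compared with vehicle-treated controls, using a strain engineered with a DNA damage repair defect.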

[17] = at 5.0 µM (retest, dose inferred, filed as 0.5)
[18] = at 50.0 µM (retest, dose inferred, filed as 5.0)

Measured: growth inhibition

Cc1ccc(Nc2nc3c(=O)n(C)c(=O)n(C)c3nc2Nc2ccc(C)cc2)cc1
active: [5]; at 50.0 µM 92.5% | [6]; at 50.0 µM 95.3% | [8]; at 50.0 µM 92.8% | [10]; at 50.0 µM 79.3% | [11]; at 50.0 µM 94.5% | [15]; [18] 89% | [15]; at 50.0 µM 95.7%
inactive: [1]; at 1.2 µM -2% | [1]; at 3.7 µM 2% | [1]; at 11.0 µM 2% | [1]; at 33.0 µM 2% | [1]; at 100.0 µM 30% | [2]; at 1.2 µM 0% | [2]; at 3.7 µM -1% | [2]; at 11.0 µM 1% | [2]; at 33.0 µM -3% | [2]; at 100.0 µM 6% | [3]; at 1.2 µM 3% | [3]; at 3.7 µM -2% | [3]; at 11.0 µM -6% | [3]; at 33.0 µM -16% | [3]; at 100.0 µM 41% | [4]; at 1.2 µM -2% | [4]; at 3.7 µM -4% | [4]; at 11.0 µM -4% | [4]; at 33.0 µM 11% | [4]; at 100.0 µM -2% | [5]; at 1.2 µM -2% | [5]; at 3.7 µM 1% | [5]; [17] -13% | [5]; at 11.0 µM 2% | [5]; at 33.0 µM 0% | [5]; [18] 66% | [5]; at 100.0 µM 23% | [6]; at 1.2 µM -2% | [6]; at 3.7 µM 3% | [6]; [17] -9% | [6]; at 11.0 µM -2% | [6]; at 33.0 µM -4% | [6]; [18] 22% | [6]; at 100.0 µM 11% | [7]; at 1.2 µM 0% | [7]; at 3.7 µM -4% | [7]; at 11.0 µM -1% | [7]; at 33.0 µM -5% | [7]; at 100.0 µM 7% | [8]; [17] -2% | [8]; [18] 45% | [9]; at 1.2 µM -2% | [9]; at 3.7 µM 3% | [9]; at 11.0 µM -4% | [9]; at 33.0 µM -5% | [9]; at 100.0 µM -10% | [10]; [17] -14% | [10]; [18] 11% | [11]; at 1.2 µM -3% | [11]; at 3.7 µM -5% | [11]; [17] -9% | [11]; at 11.0 µM 0% | [11]; at 33.0 µM -1% | [11]; [18] 16% | [11]; at 100.0 µM 2% | [12]; at 1.2 µM 0% | [12]; at 3.7 µM -1% | [12]; at 11.0 µM -1% | [12]; at 33.0 µM -2% | [12]; at 100.0 µM 12% | [13]; at 1.2 µM 0% | [13]; at 3.7 µM -2% | [13]; at 11.0 µM 1% | [13]; at 33.0 µM -3% | [13]; at 100.0 µM 3% | [14]; at 1.2 µM -3% | [14]; at 3.7 µM 2% | [14]; at 11.0 µM 1% | [14]; at 33.0 µM 3% | [14]; at 100.0 µM 20% | [15]; [17] -14% | [16]; at 1.2 µM 2% | [16]; at 3.7 µM 0% | [16]; at 11.0 µM 11% | [16]; at 33.0 µM 4% | [16]; at 100.0 µM 46%
